# Experimental data taken from PMC4336329 (PLoS ONE, 2015).
# In all, about 310,000 compounds went through this assay and about 14,000 (4.5%) showed an effect of 50% or more. The effect is printed as a negative number. Many of the other results were omitted from the sample, so strong results are more common in it than they were.
# Biological target: human ether-à-go-go-related gene (hERG) potassium channel (human, UniProt Q12809)
# Assay: primary screen, population patch clamp on CHO cells stably expressing hERG; higher = less effect of the substance
# 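Note: peak tail current of the secondary pulse compared with the same well before compound.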
# human ether-à-go-go-related gene (hERG) potassium channel, sequence (Q12809 whole entry, looked up): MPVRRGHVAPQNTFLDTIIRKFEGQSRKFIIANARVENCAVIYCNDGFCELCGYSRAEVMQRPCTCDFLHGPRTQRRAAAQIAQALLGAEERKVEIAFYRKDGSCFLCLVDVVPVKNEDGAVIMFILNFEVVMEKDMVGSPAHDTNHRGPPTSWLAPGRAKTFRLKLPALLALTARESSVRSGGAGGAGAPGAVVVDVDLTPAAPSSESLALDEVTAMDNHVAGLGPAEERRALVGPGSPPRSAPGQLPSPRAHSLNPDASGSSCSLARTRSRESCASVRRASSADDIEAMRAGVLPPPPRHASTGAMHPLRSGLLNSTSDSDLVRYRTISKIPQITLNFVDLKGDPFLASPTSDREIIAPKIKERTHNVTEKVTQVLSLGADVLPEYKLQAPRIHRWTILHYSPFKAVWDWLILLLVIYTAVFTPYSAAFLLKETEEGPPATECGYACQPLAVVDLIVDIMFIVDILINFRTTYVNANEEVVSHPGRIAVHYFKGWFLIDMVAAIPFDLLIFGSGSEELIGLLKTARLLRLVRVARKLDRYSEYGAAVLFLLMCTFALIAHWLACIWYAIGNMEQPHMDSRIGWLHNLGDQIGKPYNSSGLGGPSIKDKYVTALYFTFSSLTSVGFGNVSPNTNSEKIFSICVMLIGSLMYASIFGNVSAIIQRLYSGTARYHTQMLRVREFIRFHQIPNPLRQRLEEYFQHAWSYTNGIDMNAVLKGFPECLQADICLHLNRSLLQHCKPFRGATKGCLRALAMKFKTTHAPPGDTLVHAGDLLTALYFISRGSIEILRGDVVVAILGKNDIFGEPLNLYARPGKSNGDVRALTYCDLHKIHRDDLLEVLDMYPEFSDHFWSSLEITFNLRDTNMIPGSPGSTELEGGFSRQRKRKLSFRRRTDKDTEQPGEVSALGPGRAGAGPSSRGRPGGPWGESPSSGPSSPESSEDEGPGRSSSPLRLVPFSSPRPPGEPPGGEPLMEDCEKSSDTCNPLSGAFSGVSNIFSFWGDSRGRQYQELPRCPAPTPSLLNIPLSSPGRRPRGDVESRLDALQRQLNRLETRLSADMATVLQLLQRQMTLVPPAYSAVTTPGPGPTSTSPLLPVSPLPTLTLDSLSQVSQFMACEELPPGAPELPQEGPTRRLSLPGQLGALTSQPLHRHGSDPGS
row,SMILES,"hERG current change (%, negative = inhibition) at 10uM [%]"
1,Cc1c(NC(=O)c2noc3c2CCc2ccccc2-3)c(=O)n(-c2ccccc2)n1C,-52.9
2,Cc1cccc(OCCn2c(NC(=O)c3ccco3)nc3ccccc32)c1,12.5
3,O=[N+]([O-])c1ccc(-c2ccc(/C=N/O)o2)cc1,8.69
4,CCc1ccc(C(=O)C(C)OC(=O)C2COc3ccccc3O2)cc1 (stereo not shown),-18.9
5,O=C(Nc1nc(-c2ccccn2)cs1)c1cccc(-n2cnnn2)c1,-5.61
6,COc1ccc(NC(=O)CN2C(=O)C(C)Oc3ccc(C)cc32)cc1 (stereo not shown),3.11
7,Cc1nnc2c(SC(C)C)nc3ccccc3n12,-77.2
8,O=C(CSc1nc2nccnc2c(=O)n1Cc1cccs1)Nc1ccccc1F,-69.1
9,O=C(CSc1nnc(COc2ccc(Cl)cc2)n1Cc1ccco1)c1ccccc1F,13.1
10,CN1CCN(NC(=O)c2ccc(Cl)c([N+](=O)[O-])c2)CC1,8.74
11,CCOCc1c(C(=O)N2CCN(Cc3ccc(Br)s3)CC2)oc2ccccc12,-30.9
12,O=C(COc1ccccc1-c1ccccc1)NN=C1CCCC1,-6.03
13,CCOc1ccc(CNc2ccc3c(c2)ncn3C)cc1,-46.6
14,O=C1CCCC2=C1C(c1ccncc1)c1c(nc(SCc3ccccc3)[nH]c1=O)N2 (stereo not shown),17.7
15,CC(=O)Oc1ccc2c(=O)c(-c3ccccc3)c(C)oc2c1,16.2
16,Cn1cnnc1SCc1ccc(C(=O)N/N=C/c2cccs2)cc1,4.87
17,NC(=O)CC(NC(=O)c1ccccc1)c1ccc(N2CCC(Cc3ccccc3)CC2)c([N+](=O)[O-])c1 (stereo not shown),4.44
18,O=C(COc1ccccc1)NCC1(N2CCCCC2)CCCCC1,-30
19,O=C(N/N=C/c1ccc(O)cc1O)C(=O)N/N=C/c1ccc(O)cc1O,14.1
20,CSc1ccc(/C=C/C(=O)N2CCCN(C)CC2)cc1.Cl,-26.6
21,c1cncc(-c2nc(NCCCn3ccnc3)c3ccccc3n2)c1,-53.5
22,CN(C)CCCC1Sc2ccccc2Sc2ccccc21.O=C(O)C(=O)O (stereo not shown),-56.1

row,SMILES,"hERG current change (%, negative = inhibition) at 10uM [%]"
1,CN(c1ccccc1)S(=O)(=O)c1cccc(C(=O)OCC(=O)Nc2ccc3[nH]c(=O)[nH]c3c2)c1,19.6
2,COc1ccc(Cl)cc1S(=O)(=O)Oc1ccc(NC(C)=O)cc1,-51.7
3,CCCCCCn1c(SCCCC)nc2c1c(=O)[nH]c(=O)n2C,1.97
4,COc1ccc(NC(=O)c2cccc(NC(=O)c3ccccc3)c2)cc1,2
5,O=C(NCCN1CCOCC1)c1sc2cc(Cl)ccc2c1Cl,-10.3
6,COc1ccc(C2CC(c3ccccc3)=NN2S(=O)(=O)c2ccccc2)cc1 (stereo not shown),14.8
7,O=C(c1cccn2c(=O)c3cc(Cl)ccc3nc12)N1CCN(Cc2ccc3c(c2)OCO3)CC1,-75.2
8,CCc1ccc(-c2nc(CN3CCC(C(=O)NCCc4ccc(OC)c(OC)c4)CC3)c(C)o2)cc1,-76.2
9,COc1ccc(/C=N/NC(=O)C(=O)N2CCN(c3ccccc3OC)CC2)cc1,-27.6
10,Cc1ccc(N(CC(=O)NCc2ccco2)C(=O)CCC(=O)Nc2nccs2)cc1,-1.5
11,COc1ccc(-c2noc(CCC(=O)NCCCN3CCC(C)CC3)n2)cc1,-5.81
12,COC(=O)c1cccc(N2C(=O)c3ccccc3S2(=O)=O)c1,-9.36
13,COc1cc(NS(=O)(=O)c2ccc(N/C=C(\C#N)c3nc4cc(Cl)ccc4o3)cc2)nc(OC)n1,-7.44
14,Cc1ccc2nc3c(cc(C(=O)NCC4CCCO4)c(=N)n3CCCOC(C)C)c(=O)n2c1 (stereo not shown),-71.8
15,N#Cc1nc(COc2ccccc2)oc1N1CCN(Cc2ccccc2)CC1,-21.9
16,Cc1c(CC(=O)N2CCN(C(=O)C3COc4ccccc4O3)CC2)c(=O)oc2c(C)c(O)ccc12 (stereo not shown),-20
17,CCOc1ccc(/C(O)=C2/C(=O)C(=O)N(c3ncccn3)C2c2ccccc2)cc1 (stereo not shown),-4.75
18,N#Cc1cc([N+](=O)[O-])ccc1N1CCN(c2ccccc2O)CC1,-35
19,O=S(=O)(/C=C/c1ccccc1)N1CCN(Cc2ccccc2)CC1,-25.3
20,CCn1cc(C(=O)O)c(=O)c2cc(F)c(N/N=C/c3ccccc3)cc21,-27.2
21,O=C(c1ccc(Cl)cc1)C1CCCN(C(=O)/C=C/c2ccccn2)C1 (stereo not shown),-51.9
22,CN1CCN(c2ccc(C(=O)c3ccccc3)cc2[N+](=O)[O-])CC1,-53.1

row,SMILES,"hERG current change (%, negative = inhibition) at 10uM [%]"
1,CCC(CC)C(=O)N1CCN(Cc2nc3ccccc3c(=O)[nH]2)CC1,-11.3
2,O=C(c1cc([N+](=O)[O-])ccc1N1CCOCC1)N1CCN(S(=O)(=O)c2ccc(F)cc2)CC1,-32.5
3,CCCc1nc2c(c(=O)c3ccccc3n2C)c(=O)n1C1CCCCCC1,-10.1
4,CCc1ccc(OCC2NCCc3cc(OC)c(OC)cc32)cc1 (stereo not shown),-45.2
5,Cc1cc(Br)ccc1NS(=O)(=O)c1c(C)[nH]c(=O)[nH]c1=O,11.6
6,CNC(=O)c1ccccc1S(=O)c1ccccc1C#N (stereo not shown),2.49
7,Cc1ccc(/C=N/NC(=O)C(NC(=O)c2ccccc2)c2n[nH]c(=O)c3ccccc23)cc1 (stereo not shown),-2.54
8,CC(=O)NC1=NN(C(C)=O)C(C)(c2ccco2)S1 (stereo not shown),14.6
9,COCCNC(=O)c1ccc(C)c(NC(=O)C2=C(C)OCCS2)c1,21.1
10,O=C1CC(N2CCN(c3nc4ccccc4s3)CC2)C(=O)N1c1ccc(F)cc1 (stereo not shown),-53.5
11,CC(C)(C)c1nnc(NC(=O)CCS(=O)(=O)c2ccccc2)s1,5.03
12,CCn1c(NCc2ccc3c(c2)OCO3)nc2ccccc21,-38.5
13,CCCNC(=S)N1CCC(C(=O)c2ccc(F)cc2)CC1,-8.84
14,Cc1occc1C(=O)N1CCN(S(C)(=O)=O)CC1,7.58
15,CC1CC(C)CN(CCCCOc2ccc([N+](=O)[O-])cc2)C1.O=C(O)C(=O)O (stereo not shown),-78.8
16,Cc1ccc(CN(Cc2ccccn2)C(=O)Nc2c(F)cccc2F)cc1,-0.968
17,COC(=O)c1ccc(-n2c(C)cc(C(=O)COC(=O)CC3Sc4ccccc4NC3=O)c2C)cc1 (stereo not shown),28.5
18,CCN(CC)S(=O)(=O)c1ccc(C(=O)NCCc2ccccn2)cc1,10.8
19,Cc1cc(C(=O)OCC(=O)N2CCCC2)c2ccccc2n1,-9.04
20,CC1CC(C)CN(C(=S)Nc2ccc(OC(F)F)cc2)C1 (stereo not shown),-36.6
21,O=C1c2ccccc2CN1CCSC(=S)N1CCOCC1,-8.59
22,CCOc1ccc(CN2CCC(C(=O)Nc3cccc(-c4ccn[nH]4)c3)CC2)cc1Cl,-62.3

row,SMILES,"hERG current change (%, negative = inhibition) at 10uM [%]"
1,CCc1ccc(CN(C)C(=O)CCc2nc3ccccc3n(-c3ccc(OC)cc3)c2=O)cc1,-0.36
2,CCOc1ccccc1CN1C(=O)NC2(CCCCCC2)C1=O,9.32
3,COc1cccc(NC(=O)c2cnsn2)c1,3.19
4,Cc1cc(C(=O)NNc2c(Cl)cccc2Cl)no1,3.46
5,CCN(CC)CCCN=C(C)c1c(O)n(C2CCCCC2)c(=O)[nH]c1=O,-48.7
6,COc1ccc(-c2cnnc(N/N=C/C(C)=C/c3ccccc3)n2)cc1,-9.57
7,CCOC(C[n+]1c(-c2ccccc2)cc(C)cc1-c1ccccc1)OCC.[O-][Cl+3]([O-])([O-])[O-],3.9
8,COc1cc(-c2nc(CCNC(=O)c3ccco3)cs2)cc(OC)c1OC,-24.7
9,Cc1cc(C)c(Cn2ncn(-c3ccc(Br)cc3)c2=O)c(C)c1,19.4
10,COC(=O)c1ccc(CNC(=O)/C=C/c2cc([N+](=O)[O-])ccc2OC(F)F)cc1,6.89
11,CCN1CCN(c2cc(C)c3cc(NC(=O)c4cncc(Br)c4)ccc3n2)CC1,-51.8
12,CCCN1CCN(S(=O)(=O)c2cn(C)nc2C)CC1,22
13,Cc1sc2nc(CN3CCOCC3)nc(Oc3ccc(NC(=O)c4ccco4)cc3)c2c1C,-38.9
14,CCOC(=O)C1(Cc2ccccc2C(F)(F)F)CCN(C(=O)c2cc(C(C)=O)n[nH]2)CC1,-57.2
15,C#CCNc1nc(CC)nc2c1nnn2Cc1ccccc1F,-0.696
16,COC(CNC(=O)c1ccc2c(c1)ncn2C1CCCCCC1)OC,4.09
17,CCOC(=O)N1CCN(C/C(C)=C/c2ccccc2)CC1,-25.1
18,CSCCCNC(=S)Nc1cccc(S(=O)(=O)NC2=NCCC2)c1,32.8
19,O=C(C1=C[C@@H](c2coc3ccccc3c2=O)C[C@@H](OCCCCO)O1)N1CCOCC1,7.47
